Source: PubChem BioAssay
HT1080 IDH1KD tx – qHTS for induction of synthetic lethality in tumor cells producing 2HG: qHTS for the HT-1080-IDH1KD cell line; Potency, µM (top dose mostly 46.1 µM), for inactives: at the top dose activity, negative = toxicity, most hits filed as cytotoxic; 2% of 360,000 active; HT-1080 IDH1 knockdown viability, ATP luminescence, 48 h; AID 686971, 2013;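 also: potency is read from the fitted curve at half-maximal effect; 0% = DMSO wells and -100% = cell-free medium wells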
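IDH1KD HT-1080 cells, 750/well, RPMI + 5% FBS; compound pinned after 2 h settling; 48 h, 37 °C; CellTiter-Glo luminescence; % activity normalised to DMSO and no-cell wells; curves fitted, classed by r2 and efficacy.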
TDP1 cell noCPT – qHTS for Inhibitors of human tyrosyl-DNA phosphodiesterase 1 (TDP1): qHTS in cells in absence of CPT; DT40 Tdp1-/- hTDP1 cells, no CPT, ATP luminescence, 48 h; Potency, µM (titrated, usually from 46.2 µM), for the others: at the top dose activity change, negative = growth inhibition, usual class: inhibitors; 15% of 420,000 active; also: potency is read from the fitted curve at half-maximal effect; nearly all actives have a fitted effect of over 55% in size
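Compound effects on proliferation are scored in DT40 Tdp1-/-;hTDP1 cells in the absence of CPT. ATP levels (CellTiter-Glo luminescence) are recorded after a ≥48 hr, 37 °C incubation.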
DT40 TDP1 CPT – qHTS for Inhibitors of human tyrosyl-DNA phosphodiesterase 1 (TDP1): qHTS in cells in presence of CPT. chicken DT40 Tdp1-/-;hTDP1 cells + 20 nM CPT, ATP luminescence, 48 h. Potency, µM (series often up to 46.2 µM), for the others: at the highest dose activity change, negative = growth inhibition, actives largely listed as inhibitors. 12% of 420,000 active; also: potency is read from the fitted curve at half-maximal effect; nearly all actives have a fitted effect of over 55% in size
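Chicken DT40 Tdp1-/- cells complemented with human TDP1, 400 cells/well, exposed to compounds plus 20 nM camptothecin for at least 48 h at 37 C; viability read as ATP content by CellTiter-Glo luminescence.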
ELG1 DNA repair – qHTS screen for small molecules that inhibit ELG1-dependent DNA repair in human embryonic kidney (HEK293T) cells expressing luciferase-tagged ELG1; HEK293T ELG1-luciferase reporter, luminescence, 16 h; DNA damage induced by 5-fluorouridine; Potency, µM (titrated, usually from 46.1 µM), inactives show at the highest dose activity change, negative = inhibition, usual class: inhibitors; 2.3% of 330,000 active; AID 504467, 2011; also: potency is read from the fitted curve at half-maximal effect; nearly all actives have a fitted effect of over 55% in size
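DMSO vehicle served as the neutral condition. Each well held 2,000 cells given 5-fluorouridine plus compound; after 16 hr at 37 °C/5% CO2, ONE-Glo was added and luciferase measured 30 min later.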
IL1B secr inh – qHTS for Inhibitors of Inflammasome Signaling: IL-1-beta AlphaLISA Primary Screen; THP-1 LPS/ATP IL-1B secretion, AlphaLISA, 16 h; hits give low values; activity change, % at 57.5 µM; 4.7% of 360,000 active; in the data active = activity change below about -50%; inconclusive = mostly about -30% to -49%
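THP-1 cells pretreated 1 hr with compounds (up to 57.5 uM final), then stimulated with LPS (250 ng/mL final) plus ATP (1.25 mM final); secreted IL-1B measured by AlphaLISA after 16 hr, decreased signal indicating inhibition.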
HT1080NT lethal – qHTS for induction of synthetic lethality in tumor cells producing 2HG: qHTS for the HT-1080-NT fibrosarcoma cell line | HT-1080-NT fibrosarcoma viability, CellTiter-Glo ATP luminescence, 48 h | Potency, µM (titrated, usually from 46.1 µM), for the others: at the highest dose activity, negative = less viability, most hits filed as cytotoxic | 1.6% of 360,000 active | AID 686970, 2013;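 also: NT is the 2HG producing partner of a matched IDH1 knockdown line; potency is read from the fitted curve at half-maximal effect; 0% = DMSO-treated cells and -100% = media-only wells without cells; nearly all actives have a fitted effect of over 55% in size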
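Viability of the 2HG-overproducing fibrosarcoma line after 48 hours of compound exposure at 37 degrees C was determined by luminescence with CellTiter-Glo, and concentration-effect curves were then fitted and categorized.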
An asterisk follows results filed as active; ? = inconclusive; nt = not tested or not shown. The list is not random: actives were taken first. Their share in the collection is about 19%. Unless noted, calls follow the shape of the dose curve; as a rule, active = well fitted curve in the direction sought with a large enough effect; inconclusive = small, poorly fitted or top-dose-only effect, or another doubt; inactive = no such curve, though single readings can be large; an effect the other way counts as inactive or inconclusive. Unless noted, % is scaled to controls: 0 for no effect and ±100 for the full control effect.

SMILES	HT1080 IDH1KD tx	TDP1 cell noCPT	DT40 TDP1 CPT	ELG1 DNA repair	IL1B secr inh	HT1080NT lethal
CC(C)(C)C(=O)C(C(c1ccccc1)N1CCOCC1)N1CCOCC1 (stereo unspecified)	8%	?	0%	nt	2	-3%
COc1ccc2[nH]c(S(=O)Cc3ncc(C)c(OC)c3C)nc2n1 (stereo unspecified)	nt	27µM*	?	nt	nt	nt
COc1ccc(CCC(=O)NCCS(=O)(=O)N2CCN(c3ccccc3OC)CC2)cc1	-2%	18µM*	21µM*	?	20	5%
NC(=NC(=O)c1ccccc1)N1CCN(C(c2ccccc2)c2ccccc2)CC1	13%	?	21µM*	?	-26	21%
CC(=O)c1cccc(NC(=O)c2cccc3c(-c4cccnc4)coc23)c1	-22%	9.2µM*	12µM*	nt	0	-21%
CC1=NN(/C(=N\c2nnc(C)s2)Nc2ccccc2)[C@H](c2cccc3ccccc23)S1	-2%	?	23µM*	?	-5	-2%
CC(=O)OC[C@H]1O[C@@H](n2ncc(=O)[nH]c2=O)[C@H](OC(C)=O)[C@@H]1OC(C)=O	?	11µM*	?	?	92	-8%
CCOC(=O)c1c(NC(=O)c2c(C(=O)O)cccc2[N+](=O)[O-])sc(C)c1C	6%	-12%	-7%	-4%	10	11%
O=C(c1ccc(F)cc1)C(CN1CCOCC1)c1ccccc1 (stereo unspecified)	5.2µM*	1.3µM*	1.8µM*	?	-64*	-9%
COC(=O)Cc1c(C)c2ccc(OCC(=O)NC3CCS(=O)(=O)C3)cc2oc1=O (stereo unspecified)	0%	14%	2%	13%	3	7%
CC(C)NC(=O)CSc1nnc(-c2ccc(F)cc2)c2ccccc12	0%	-17%	0%	-2%	6	0%
Cc1cnc(C(=O)N2CCCC(N3CCN(c4cccc(C(F)(F)F)c4)CC3)C2)cn1 (stereo unspecified)	-1%	?	23µM*	-8%	-62*	-12%
COc1ccc(Cn2nc(C)n(N(C)c3ncc(C(F)(F)F)cc3Cl)c2=O)cc1	-14%	9.2µM*	16µM*	4%	4	0%
S=c1[nH]nc(-c2ccncc2)n1/N=C/C=C/c1ccccc1	-4%	?	-24%	?	0	-6%
Cc1cccc(N(Cc2ccccc2)C(=O)C2CCN(C(=O)c3ccccc3C)CC2)c1	-10%	5.8µM*	12µM*	-19%	0	-1%
Cc1ccc(S(=O)(=O)c2nnn3c2nc(NCc2cccs2)c2sccc23)cc1	nt	-26%	-4%	nt	nt	nt
CC(=O)Oc1ccc2c(c1)CCC1C2CC[C@@]2(C)C1CC(OC(C)=O)C2OC(C)=O (stereo partly specified)	nt	4%	?	nt	nt	nt
CCN(CC)C1Oc2cc3c(cc2C(c2cc(OC)c(OC)c(OC)c2)C1C)OCO3 (stereo unspecified)	1.5µM*	1.2µM*	2.3µM*	nt	11	1.8µM*
CC(=O)OCC1OC(n2ncc(=O)n(Cc3ccccc3)c2=O)C(OC(C)=O)C1OC(C)=O (stereo unspecified)	14%	-18%	12%	13%	27	8%
CCn1c(/N=C/c2ccccc2NS(=O)(=O)c2ccc(C)cc2)nc2ccccc21	-11%	?	29µM*	-23%	-10	-16%
CC(C)C[C@H]1CN(CCCC[C@H]2CNC(=O)C(=O)N2CC2CCCCC2)C(=O)C(=O)N1CCc1ccc(O)cc1	8%	-22%	0%	nt	-1	19%
CCn1cc(C(=O)Nc2ccc(C(=O)N3CCCC3)cc2)c(=O)c2ccc(C)nc21	nt	nt	nt	9%	nt	nt
N#Cc1ccc(COC(=O)c2cnc(Cl)c(Cl)c2)cc1	1%	-19%	17%	?	-88*	1%
O=C(NC1CCCCC1)c1ccc([N+](=O)[O-])cc1	7%	-23%	-16%	nt	-2	23%
COc1ccccc1N(C)S(=O)(=O)c1ccc(C(=O)N(C)Cc2ccc(Cl)s2)cc1	-12%	15µM*	23µM*	?	?	-9%
SMILES	HT1080 IDH1KD tx	TDP1 cell noCPT	DT40 TDP1 CPT	ELG1 DNA repair	IL1B secr inh	HT1080NT lethal
Cc1ccc(S(=O)(=O)N(CC(=O)NCC2CCCO2)Cc2ccc(F)cc2)cc1 (stereo unspecified)	15%	-16%	-23%	0%	-2	-18%
COc1ccccc1N1CCN(C(=O)c2cnn3cccnc23)CC1	nt	nt	nt	14%	nt	nt
CCCCNCCCOc1ccc(C)cc1Br	-27%	16µM*	18µM*	0%	nt	-13%
O=C(NCc1ccccn1)C1CCCN(S(=O)(=O)c2cc(Cl)ccc2Cl)C1 (stereo unspecified)	5.8µM*	8.2µM*	9.2µM*	nt	-104*	5.8µM*
COc1ccc(/C=C/c2sc3ccccc3[n+]2CCCCI)cc1OC	nt	13µM*	7.9µM*	nt	nt	nt
CCOC(=O)N1CCN(c2c(NCc3ccc(Cl)cc3)c(=O)c2=O)CC1	5.8µM*	5.8µM*	4.1µM*	16%	0	?
CC1(C)N=C(N)N=C(N)N1c1ccc(OCC(=O)N2CCOCC2)c(Cl)c1	0.13µM*	0.37µM*	0.41µM*	nt	2	0.52µM*
CC1Cc2cc(/C(O)=C3/C(=O)C(=O)N(CCN4CCOCC4)C3c3ccc([N+](=O)[O-])cc3)ccc2O1 (stereo unspecified)	22%	17%	4%	19%	4	6%
Cc1cc(NC(=O)c2ccc3c(c2)OCO3)ccc1NC(=O)c1ccccc1	?	?	?	?	-18	-23%
N#Cc1ccccc1OCC(=O)N1CCN(S(=O)(=O)c2ccc(Cl)cc2)CC1	-2%	?	-8%	0%	27	-1%
